In PMC4336329 (PLoS ONE, 2015):
Among all 310,000 compounds or so, about 14,000 (4.5%) showed an effect of 50% or more. The effect is printed as a negative number. What follows is part of a selection rich in strong results, with near analogues and random picks from the rest.

The compounds below were run against human ether-à-go-go-related gene (hERG) potassium channel (human, UniProt Q12809) (assay: primary screen, population patch clamp on CHO cells stably expressing hERG; higher = less effect of the substance).
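Also: peak tail current of the secondary pulse compared with the same well before compound.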

Sequence of human ether-à-go-go-related gene (hERG) potassium channel (Q12809 whole entry, looked up): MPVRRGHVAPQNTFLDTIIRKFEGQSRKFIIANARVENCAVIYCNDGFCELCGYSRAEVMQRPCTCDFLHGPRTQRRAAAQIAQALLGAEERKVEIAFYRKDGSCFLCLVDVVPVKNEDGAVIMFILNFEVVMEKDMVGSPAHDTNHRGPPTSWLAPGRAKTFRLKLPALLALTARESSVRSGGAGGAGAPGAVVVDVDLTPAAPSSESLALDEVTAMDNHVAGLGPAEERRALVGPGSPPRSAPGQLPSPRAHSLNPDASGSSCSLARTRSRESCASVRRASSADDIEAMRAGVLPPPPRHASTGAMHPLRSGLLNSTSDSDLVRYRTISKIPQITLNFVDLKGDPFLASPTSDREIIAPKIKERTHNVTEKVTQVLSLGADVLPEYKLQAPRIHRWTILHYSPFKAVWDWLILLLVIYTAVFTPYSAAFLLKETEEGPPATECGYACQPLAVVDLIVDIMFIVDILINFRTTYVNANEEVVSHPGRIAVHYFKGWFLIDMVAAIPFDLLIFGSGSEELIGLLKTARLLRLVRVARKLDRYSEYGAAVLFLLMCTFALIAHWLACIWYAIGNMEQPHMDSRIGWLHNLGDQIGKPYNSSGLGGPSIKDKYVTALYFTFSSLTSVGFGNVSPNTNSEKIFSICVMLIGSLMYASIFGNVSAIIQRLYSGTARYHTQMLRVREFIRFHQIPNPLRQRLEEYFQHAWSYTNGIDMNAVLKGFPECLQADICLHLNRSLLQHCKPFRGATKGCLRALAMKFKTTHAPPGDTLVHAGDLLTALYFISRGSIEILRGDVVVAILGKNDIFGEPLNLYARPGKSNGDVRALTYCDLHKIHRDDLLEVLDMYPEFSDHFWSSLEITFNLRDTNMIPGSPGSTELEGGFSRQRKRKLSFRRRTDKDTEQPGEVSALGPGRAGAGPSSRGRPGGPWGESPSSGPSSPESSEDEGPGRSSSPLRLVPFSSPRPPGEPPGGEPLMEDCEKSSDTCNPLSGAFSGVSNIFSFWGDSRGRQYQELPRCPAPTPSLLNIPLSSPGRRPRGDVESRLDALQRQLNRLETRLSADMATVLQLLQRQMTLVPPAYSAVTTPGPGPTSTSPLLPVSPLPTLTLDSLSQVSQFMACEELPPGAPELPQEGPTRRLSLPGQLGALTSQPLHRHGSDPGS

| Compound | hERG current change (%, negative = inhibition) at 10uM |
| --- | --- |
| CCOC(=O)C1(CC)CC(CSc2nc3ccccc3[nH]2)OC1=O.Cl (stereo not drawn) | -2.61% |
| Cn1c(CN2CCN(C(=O)c3ccco3)CC2)nc2cc([N+](=O)[O-])ccc21 | -60% |
| CC(C)c1ccc2oc(=O)cc(CN3CCN(c4ccccc4)CC3)c2c1 | -10.4% |
| Cc1ccc(S(=O)(=O)N2CCOCC2)c2nsnc12 | -3.38% |
| Cc1ccc(NC(=O)c2ccc3c(c2)OCO3)cc1S(=O)(=O)N1CCOCC1 | -20.3% |
| Cc1ccc(NC(=O)C(C)Sc2nnc(C3CC3)n2C2CC2)cc1S(=O)(=O)N1CCOCC1 (stereo not drawn) | -51% |
| CSc1nc2ccc(NS(=O)(=O)c3ccc(CNC(C)=O)cc3)cc2s1 | -0.24% |
| CCCCCCCCN=Cc1c(O)[nH]c(=O)[nH]c1=O | 4.9% |
| COc1ncccc1C(=O)N1CCCC(N2CCN(c3ccc(F)cc3)CC2)C1 (stereo not drawn) | -26.7% |
| COc1ccc(CC(=O)c2ccc(O)cc2O)cc1 | -3.19% |
| Cc1ccc(-n2c(SCC(=O)NCCC3=CCCCC3)nc3n[nH]c(C)c3c2=N)cc1Cl | -9.38% |
| CCc1ccccc1S(=O)(=O)Cc1ccc(C(=O)NCC2CCCO2)o1 (stereo not drawn) | -23% |
| S=C(Nc1ccccc1)Nc1nccs1 | 24.4% |
| O=C(Nc1ccc(NC(=O)C2CCCCC2)cn1)c1ccco1 | 4.68% |
| Cc1ccc(-c2nc3nc4ccccc4nc3n2Cc2ccco2)cc1 | -18.7% |
| OC1CCN(Cc2cccc(Oc3ccccc3)c2)CC1 | 6.4% |
| COc1cc(/C=C(/NC(=O)c2ccccc2)C(=O)N2CCOCC2)c([N+](=O)[O-])cc1OC | -3.92% |
| O=C(CN1CCNC(=O)C1)NCCc1ccc(Cl)cc1Cl | 1.45% |
| CCCc1cc(C(=O)Nc2ccc(C(=O)OC)cc2)cs1 | 5.28% |
| COc1ccc(-c2nnc(SCC(=O)N(C)C3CCS(=O)(=O)C3)n2N)cc1OC (stereo not drawn) | 19.8% |
| COCC(C)NC(=O)/C(=C/c1ccccc1)c1ccccc1 (stereo not drawn) | -25% |

| Compound | hERG current change (%, negative = inhibition) at 10uM |
| --- | --- |
| COC(=O)c1sccc1NC(=O)c1ccccc1F | 15.3% |
| O=c1c2cc(NC(=S)NC3CCN(Cc4ccccc4)CC3)ccc2nc2n1CCCCC2 | -10.4% |
| CCOC(=O)c1cnc2ccc(OCC)cc2c1NCCN1CCOCC1.Cl | -67.9% |
| CN1CCC(Oc2ccccc2Sc2ccc(C(F)(F)F)cc2)CC1.O=C(O)C(=O)O | -63.2% |
| CCC(C)C(=O)Nc1ccc([N+](=O)[O-])cc1OC (stereo not drawn) | 4.15% |
| CCOC(=O)C1CCN(c2ncnc3c2cnn3C)CC1 | 6.3% |
| CCCn1c(/N=C/c2ccccc2O)nc2ccccc21 | 13.6% |
| S=C(NC1CCCC1)N1CCN(c2ncccn2)CC1 | -19.3% |
| O=C(COC(=O)C1CC(=O)N(Cc2ccccc2)C1)Nc1ccc2c(c1)OCO2 (stereo not drawn) | 5.98% |
| CCn1c(=O)c2sccc2n2c(CCCC(=O)N3CCN(c4ccccn4)CC3)nnc12 | -17.6% |
| CSCCNC(=O)c1ccc(OC2CCN(CCc3ccccc3)CC2)cc1 | -64.6% |
| COc1ccc(NC(=O)c2cccc(C#N)c2)cc1NS(=O)(=O)c1ccc(F)cc1 | 8.63% |
| C=CCN(c1ccc(C(=O)NCCc2ccccc2)cc1)S(C)(=O)=O | -6.23% |
| CC(=O)N1CCc2cc(S(=O)(=O)NC(CC(C)C)C(=O)N3CCCC3)ccc21 (stereo not drawn) | -20.2% |
| Cc1cccc(NC(=O)C2(C)CC3c4ccccc4C2c2ccccc23)c1 (stereo not drawn) | 9.5% |
| CCN(CC)c1cc(C)c2cc(NC(=O)c3ccc(Br)o3)ccc2n1 | -76.1% |
| CCOc1ccc(S(=O)(=O)N2CCC(C(=O)NCc3ccco3)CC2)cc1 | -53% |
| O=C1CCC(C(=O)NCCN2C(=O)S/C(=C\c3cccnc3)C2=O)=NN1 | 2.26% |
| CCn1ncc(CN2CCN(Cc3ccc(OC)c(C)c3C)C(CCO)C2)c1C (stereo not drawn) | -19.9% |
| Cn1cc(CC(=O)NC2CCCCC2)c2ccccc21 | 21.3% |
| COc1ccc(CN(C)CC2CCCN(CCc3ccc(F)cc3)C2)cc1OC (stereo not drawn) | -64.8% |

| Compound | hERG current change (%, negative = inhibition) at 10uM |
| --- | --- |
| CCCNC(=O)Cn1c(=O)oc2cc(S(=O)(=O)N3CCCC3)ccc21 | 11.9% |
| Cc1cc(-c2nc(C)c(C(=O)NNS(=O)(=O)c3ccccc3)s2)no1 | 11.9% |
| CC(C)Cn1cnc2sc3c(c2c1=N)CCCC3 | -25.2% |
| CN(CC(=O)Nc1ccc(Cl)c(Cl)c1)C(=O)/C=C/c1ccc(F)cc1 | 1.66% |
| CC(C)CN(CC(C)C)CC(O)CN(c1ccccc1)S(=O)(=O)c1ccccc1[N+](=O)[O-] (stereo not drawn) | -51.5% |
| COCCNC(=O)C1CC(=O)N(c2ccc(F)c(Cl)c2)C1 (stereo not drawn) | -2.89% |
| O=C1C=C(c2cccc(CO)c2)C[C@@H](c2ccc(Cl)cc2)C1 | -54.5% |
| COc1ccc(C(=O)C2CCCN(C(=O)Cn3nc(C)cc3C)C2)cc1F (stereo not drawn) | -17.4% |
| CCOC(=O)C1CCN(CCCSc2ccccc2)CC1.Cl | -62.4% |
| COc1cc(NC(=O)c2ccnc(N)c2)cc(C(=O)Nc2cccc(C(F)(F)F)c2)c1 | -31.3% |
| Cc1cc(C)cc(C(=O)Nc2ccc(N3CCN(S(C)(=O)=O)CC3)cc2)c1 | 15.7% |
| O=C1CS/C(=N\C(=O)N2c3ccccc3Sc3ccccc32)N1 | 5.96% |
| O=C(c1ccco1)N1N=C(c2ccc(Cl)cc2)CC1c1ccco1 (stereo not drawn) | 15% |
| CN(C)S(=O)(=O)Oc1ccsc1C(=O)Nc1ccc(Br)cc1 | -12.2% |
| CCS(=O)(=O)Nc1ccc(-c2nnc(SCC(=O)c3ccc(NC(C)=O)c(OC)c3)o2)cc1 | -23.8% |
| Cc1ccc(Cn2ccc(NC(=O)c3cc(-c4ccc(Br)cc4)on3)n2)cc1 | 22.6% |
| CC1COc2c(N3CCN(C)CC3)c(F)cc3c(=O)c(C(=O)O)cn1c23 (stereo not drawn) | 18.2% |
| COc1ccc(-c2nc3ccccc3c(=O)n2-c2ccc(OC)cc2)cc1 | -4.5% |
| CC(=O)c1ccc(NC(=O)C2C3C=CC(C3=C(c3ccccc3)c3ccccc3)C2C(=O)O)cc1 (stereo not drawn) | 2.53% |
| CC1=NN(C(=O)c2c(Br)cnn2C)C(O)(C(F)(F)F)C1 (stereo not drawn) | -24.6% |
| Cc1ccccc1OCCC(=O)N(Cc1ccccc1)c1c(N)n(Cc2ccccc2)c(=O)[nH]c1=O | -7.3% |

| Compound | hERG current change (%, negative = inhibition) at 10uM |
| --- | --- |
| COC(=O)CN=Cc1c(C)[nH]n(-c2ccccc2)c1=O | -1.99% |
| CCCN(C(=O)c1cnccn1)c1c(N)n(Cc2ccccc2)c(=O)[nH]c1=O | 0.0848% |
| O=C(COC(=O)c1ccccc1C(=O)c1ccc(Cl)cc1)NCCc1ccccc1 | -18.7% |
| Cc1ccc(/C=C/C(=O)N2CCCN(C(=O)/C=C/c3ccc(C)cc3)CC2)cc1 | -74.8% |
| N=c1c(S(=O)(=O)c2ccc(Br)cc2)cc2c(=O)n3ccccc3nc2n1C1CCCCC1 | 22.8% |
| CCn1c(SCC(=O)Nc2cccc(NC(=O)c3ccco3)c2)nnc1-c1cccs1 | -79.8% |
| COc1ccc(C(=O)C2CCCN(C(=O)c3noc4c3CCCC4)C2)cc1F (stereo not drawn) | -39.9% |
| O=C(NCc1ccco1)c1cc(-c2cccs2)nc2ccccc12 | -1.68% |
| Cc1nc(C(=O)NNC(=O)Nc2ccc(Cl)cc2)cs1 | -0.711% |
| CN1CCN(C(CNC(=O)c2ccc(Br)o2)c2ccc(F)cc2)CC1 (stereo not drawn) | -17.5% |
| CC1CN(C(=O)CCC(=O)NCCCN2CCN(Cc3ccccc3)CC2)c2cc(Cl)ccc2O1 (stereo not drawn) | -76.1% |
| Cc1ccccc1OCCCN1CCOCC1 | 9.44% |
| CC(C)(C)n1ncc2c(=O)n(CC(=O)c3ccccc3)cnc21 | -10.4% |
| Cc1cc(-c2ccccc2)cc(-c2ccccc2)[n+]1CCc1ccccc1.[O-][Cl+3]([O-])([O-])[O-] | -76.5% |
| Cc1ccc2c(CC(=O)NCCc3ccc(S(N)(=O)=O)cc3)coc2c1 | -2.43% |
| O=C(Nc1cccc(OCC(=O)N2CCOCC2)c1)c1cccc([N+](=O)[O-])c1 | 25.9% |
| O=C(Nc1ccc2oc(-c3cccnc3)nc2c1)c1ccc2c(c1)OCCO2 | 20.2% |
| CCc1cc(=O)oc2cc(C)cc(OCC(=O)NCCCn3ccnc3)c12 | -55.3% |
| Cc1ccc(N=Cc2ccc(O)cc2O)cc1F | 20.6% |
| CCCCn1c(N)c(N(CCOC)C(=O)CSc2ccccc2C)c(=O)[nH]c1=O | -26.6% |
| CCN(CC)c1ccc(/C=N/NC(=O)c2cccc(S(=O)(=O)N3CCOCC3)c2)cc1 | -24.4% |
